Laboratory results published in PubChem BioAssay AID2685 (National Center for Advancing Translational Sciences (NCATS), 2010).
Out of some 320,000 compounds screened, about 2,100 (0.66%) were called active. Another 53% or so got no clear call; they are omitted. The call rests on the fitted dose curve; in most records, active means well fitted inhibition curve with a large enough effect in the signal ratio, with a control signal flat (not every such curve was filed as active); inconclusive means small, poorly fitted or top-dose-only effect, or effect the other way, or a change in a side signal; inactive means flat fitted curve, though single readings scatter; the % refers to the signal ratio. Only a selection was taken, and actives are over-represented in it overall.

test: qHTS Assay for Lipid Storage Modulators in Drosophila S3 Cells; conditions: BODIPY lipid droplet fluorescence, 18-24 h, cells fed with added oleic acid; cell number change: measured here: cell count max response; series mostly up to 46.1 µM; lipid storage change, negative = inhibition: at the top concentration;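 on cell number change: cells counted by Cell Tracker Red CMTPX staining in the red channel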; on lipid storage change, negative = inhibition: on the % scale 0 is the no-effect control and ±100 the full control effect
Method in brief: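 Laser-scanning cytometry quantifies lipid droplet accumulation (500–530 nm total intensity; droplet/cell object ratio) in oleic acid-fed (400 uM added) Drosophila S3 cells treated with a concentration series. 20 uM Triacsin C defined 100% inhibition.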
Potency means the concentration at half of the fitted maximal effect.

Row | Compound | lipid storage change, negative = inhibition | cell number change | outcome | Potency
1 | CS(=O)(=O)NN1C(=O)c2ccccc2NC1c1c[nH]c2ccccc12 (centres undefined) | -2.09% (inactive) | 15.5% | – | –
2 | CCNC(=O)C(=O)Nc1cc2c3c(c1)CCN3C(=O)CC2 | – | -2.95% | – | 6.51 µM (active)
3 | COC(=O)CCCCCN1C(=O)NC(c2ccccc2)C(C(=O)OCc2ccccc2)=C1C (centres undefined) | 13.9% (inactive) | 10% | – | –
4 | O=C(Nc1ccccc1)c1ccc(NCCc2ccccc2)c([N+](=O)[O-])c1 | -5.93% (inactive) | -13.2% | – | –
5 | CC(C)c1ccc(C(O)P(=O)(OCc2ccccc2)c2ccc(N(C)C)cc2)cc1 (centres undefined) | -15.1% (inactive) | 1.68% | – | –
6 | COc1ccc(NC(=O)Cc2ccc(C)c(C)c2)cc1Cl | -18.4% (inactive) | -32.8% | – | –
7 | Cc1ccc(Nc2nc(C(=O)N3CCC(C(=O)NCCN4CCOCC4)CC3)cs2)cc1 | – | – | inactive | –
8 | Clc1ccc(N2CCN(Cc3ccco3)CC2)cc1 | 11.9% (inactive) | 9.59% | – | –
9 | Cc1csc(NC(=O)c2ccc(Cn3nc(C)c(Br)c3C)o2)n1 | – | -7.94% | – | 7.31 µM (active)
10 | CCN(CC)S(=O)(=O)c1cccc(NC(=O)c2ccc(SC)cc2OC)c1 | 24.1% (inactive) | 22.2% | – | –
11 | O=C(O)c1cccc2c1C(=O)N(c1ccccc1)C2 | 7.94% (inactive) | -2.23% | – | –
12 | Nc1ncc(Br)cc1S(=O)(=O)Nc1ccccc1F | – | – | inactive | –
13 | Cc1cc(C)nc(NC(=O)c2c(Cl)cccc2Cl)n1 | – | 0.843% | inactive | –
14 | CC(=O)Nc1ccc(S(=O)(=O)NNC(=O)CCC(=O)Nc2cc(C)ccc2C)cc1 | – | 1.21% | – | 2.31 µM (active)
15 | O=C(Cn1nnc2ccccc21)OCC(=O)c1ccccc1 | -10% (inactive) | -10.5% | – | –
16 | N#Cc1ccc(-c2ccc(OCC(=O)Nc3cccnc3)cc2)cc1 | – | -11.3% | – | 13 µM (active)
17 | CCCC1(C(=O)OCC)NC(c2ccc(N(C)C)cc2)C2C(=O)N(c3ccc4c(c3)OCCO4)C(=O)C21 (centres undefined) | -5.4% (inactive) | 7.42% | – | –
18 | COCCC(=O)N1CCC(Oc2ccc(C(=O)NCc3cc(C)n(C)n3)cc2)CC1 | -6.14% (inactive) | -14.5% | – | –
19 | CN(C)c1ccc(/C=C/C(=O)c2ccc3c(c2)OCCO3)cc1[N+](=O)[O-] | – | 33.3% | inactive | –
20 | O=C(O)C(CCCCN1C(=O)c2ccccc2C1=O)N1C(=O)c2ccccc2C1=O (centres undefined) | – | -7.36% | – | 29.1 µM (active)
21 | Cc1ccc(NS(=O)(=O)c2ccc(C(=O)NCc3ccccn3)cc2)cc1 | -21% (inactive) | 0.232% | – | –
22 | CC1=CC(C)C2C(=O)N(O)C(=O)C2C1 (centres undefined) | – | -17.9% | – | 20.6 µM (active)

Row | Compound | lipid storage change, negative = inhibition | cell number change | outcome | Potency
23 | O=C(Nc1ccc(S(=O)(=O)Nc2ncccn2)cc1)C1=COCCO1 | 18% (inactive) | 6.63% | – | –
24 | O=c1c2cc3c(nc2[nH]c(=S)n1-c1ccccc1)CCCC3 | -3.75% (inactive) | 8.9% | – | –
25 | CC(C)NC(=O)C(OC(=O)c1ccccc1)C(OC(=O)c1ccccc1)C(=O)O (centres undefined) | 7.13% (inactive) | 7.86% | – | –
26 | COC(=O)c1cccc(C23CC4(C2)[C@H](CN(Cc2cccnc2)[C@@H]4c2ccccc2)C3c2ccc(Cl)nc2)c1 (some centres undefined) | 16.4% (inactive) | 17.9% | – | –
27 | Cc1cc(=O)n2nc(N3CCC(C(=O)N4CCN(C)CC4)CC3)sc2n1 | – | 5.43% | – | 6.51 µM (active)
28 | COC(=O)C1=C(C)N(Cc2ccccc2)C(=NCc2ccccc2)N[C@H]1c1cccc(F)c1 | -22.4% (inactive) | -6.29% | – | –
29 | CCC(CC)NC(=O)C1CC(=O)N(CCc2ccc(F)cc2)C1 (centres undefined) | – | – | inactive | –
30 | Cc1ccc(N(C(C)C(=O)O)S(=O)(=O)c2c(C)n[nH]c2C)cc1 (centres undefined) | 14.2% (inactive) | 2.85% | – | –
31 | O=C(Nc1ccc(N2CCOCC2)cc1)c1cccnc1 | 6.23% (inactive) | 3.28% | – | –
32 | Cc1cc(NC(=O)c2ccco2)ccc1NC(=O)c1ccco1 | -6.74% (inactive) | 11.3% | – | –
33 | CC(C)c1c(C(=O)N/N=C/c2ccccc2OCc2c(F)cccc2Cl)nnn1-c1nonc1N | – | – | inactive | –
34 | Cc1ccc(NC(=O)CSc2nnc(-c3ccc(S(=O)(=O)N4CCOCC4)cc3)n2C)cc1 | – | – | inactive | –
35 | O=C1NC(=S)N/C1=C\c1ccc(N2CCOCC2)cc1 | -7.79% (inactive) | – | – | –
36 | Cc1cccc(N2CCN(c3ccc(N4C(=O)CCCC4=O)cc3[N+](=O)[O-])CC2)c1C | 11.2% (inactive) | 4.71% | – | –
37 | Cc1ccc(NC(=O)COC(=O)CSC(=S)N2CCOCC2)cc1C | 5.57% (inactive) | 1.5% | – | –
38 | N#Cc1ccc(OCC(=O)Nc2nc(-c3cccnc3)cs2)cc1 | – | -1.13% | inactive | –
39 | CC1(C)Cc2cccc(OCC(=O)NCc3ccc(F)cc3)c2O1 | 20.4% (inactive) | 2.51% | – | –
40 | CCOC(=O)CSc1ccc(S(=O)(=O)N2CCCCC2)cc1[N+](=O)[O-] | 11.2% (inactive) | 12.9% | – | –
41 | CCOC(=O)CSc1nc(Cc2ccccc2)nc2ccccc12 | 0.223% (inactive) | – | – | –
42 | O=c1ccn(Cc2ccccc2)c2ccccc12 | -28% (inactive) | -20.5% | – | –
43 | COc1ccccc1CNc1cncnc1 | -10.3% (inactive) | 7.04% | – | –
44 | CC(C)c1ccc(/C=N/NC(=O)C2CCCC2)cc1 | – | -28.7% | – | 3.26 µM (active)

Row | Compound | lipid storage change, negative = inhibition | cell number change | outcome | Potency
45 | N/C(=N\OC(=O)C12CC3CC(CC(C3)C1)C2)c1ccncc1 | -5.89% (inactive) | -16.5% | – | –
46 | CCOC(=O)C1CCCN(C(=O)C2CCN(c3nnc(-n4cccc4)s3)CC2)C1 (centres undefined) | – | -17.4% | – | 16.4 µM (active)
47 | COc1cccc2oc3cc(C#Cc4ccccn4)ccc3c(=O)c12 | – | -23% | – | 18.4 µM (active)
48 | CC1(C)CC(O)C(C)(C)N1O (centres undefined) | -10.4% (inactive) | 0.759% | – | –
49 | COc1ccc(-c2nnc(-c3ccc(Br)o3)o2)cc1OC | 21.7% (inactive) | 2.37% | – | –
50 | Cc1ccc(NNC(N)=S)cc1Cl | – | 18.1% | inactive | –
51 | COc1ccccc1-c1nnc(C2CCN(S(=O)(=O)c3ccccc3[N+](=O)[O-])CC2)o1 | – | – | inactive | –
52 | CC(C)N(Cc1nc(-c2ccccc2)no1)C(=O)C(C)(C)C | – | – | inactive | –
53 | Cc1ccc(/C=C2\S/C(=N/S(=O)(=O)c3cccs3)NC2=O)cc1 | 6.03% (inactive) | 3.91% | – | –
54 | Cc1cccc(N2CCN(C(=O)C3(S(=O)(=O)c4ccc(Cl)cc4)CC3)CC2)c1C | 8.29% (inactive) | 0.245% | – | –
55 | O=C(COc1ccccc1)NNC(=S)NC(=O)c1ccc(Cl)cc1Cl | 3.86% (inactive) | -11.7% | – | –
56 | COC(=O)c1ccc(C2c3[nH]c4ccccc4c3C[C@H]3C(=O)N(C4CC4)CC(=O)N23)cc1 (some centres undefined) | 12.4% (inactive) | -1.73% | – | –
57 | CC(=O)Nc1nnc(S(=O)(=O)N2CCN(c3ccc([N+](=O)[O-])cc3Cl)CC2)s1 | – | -24.2% | inactive | –
58 | CCn1c(SCC(=O)NC2CCCC2)nnc1-c1c[nH]c2ccccc12 | 28.1% (inactive) | 30% | – | –
59 | Cc1cc(=O)[nH]c(N/N=C/c2ccc(Cl)cc2Cl)n1 | 13.3% (inactive) | 3.1% | – | –
60 | CC(=O)Nc1cccc(C(=O)/C=C/c2ccc(/C=C/C(=O)c3cccc(NC(C)=O)c3)cc2)c1 | – | -12.7% | – | 8.2 µM (active)
61 | Cc1ccc(N2CCN(S(=O)(=O)c3cccs3)CC2C)cc1 (centres undefined) | – | -24.3% | – | 3.66 µM (active)
62 | C=C(C)C(=O)N1CC2(CC(c3cccc(NC(=O)CC(c4ccccc4)c4ccccc4)c3)=NO2)C[C@H]1C(N)=O (some centres undefined) | 7.73% (inactive) | -5.55% | – | –
63 | S=c1[nH]nc(-c2cccnc2)n1/N=C/c1ccco1 | -15.6% (inactive) | 1.79% | – | –
64 | O=C(CN1CCN(c2ccccc2O)CC1)Nc1cc(S(=O)(=O)N2CCCC2)ccc1Cl | – | -12.2% | – | 0.259 µM (active)
